This is part of a sample that, as a whole, favours compounds with a hit. Of some 83,000 tested, about 20% had one in any assay.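 A percent growth of 40 corresponds to 60% growth inhibition; 0 means no net growth; -100 means all cells died. Active threshold: below 10.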 Activity calls are given as the source filed them.
Key:
Assay in all cases: NCI-60 one-dose screen, 48 h (100 = growth as untreated, 0 = no growth, -100 = all killed)
Conditions in all cases: 10 µM unless noted
HCT-15 colon = test system: HCT-15 colon
HT29 colon = test system: HT29 colon
SNB-75 CNS = test system: SNB-75 CNS
SNB-19 CNS = test system: SNB-19 CNS
U251 CNS = test system: U251 CNS
PC-3 prostate = test system: PC-3 prostate
UACC-62 melanoma = test system: UACC-62 melanoma
LOX IMVI melanoma = test system: LOX IMVI melanoma
SK-MEL-28 melanoma = test system: SK-MEL-28 melanoma
SK-MEL-2 melanoma = test system: SK-MEL-2 melanoma
EKVX NSCLC = test system: EKVX NSCLC
SN12C renal = test system: SN12C renal
UO-31 renal = test system: UO-31 renal
TK-10 renal = test system: TK-10 renal
CAKI-1 renal = test system: CAKI-1 renal
A498 renal = test system: A498 renal
CCRF-CEM leukemia = test system: CCRF-CEM leukemia
MOLT-4 leukemia = test system: MOLT-4 leukemia
SK-MEL-5 melanoma = test system: SK-MEL-5 melanoma
ACHN renal = test system: ACHN renal

Measured: growth

CCOc1ccc(NC(=O)c2cc(OC)c(OC)c(OC)c2)cc1
inactive: HCT-15 colon 31.8% | HT29 colon 11.5% | SNB-75 CNS 30.5% | SNB-19 CNS 49.6% | U251 CNS 30.1% | PC-3 prostate 29.9% | UACC-62 melanoma 35.7% | LOX IMVI melanoma 35.5% | SK-MEL-28 melanoma 66.4% | SK-MEL-2 melanoma 16.1% | EKVX NSCLC 54.1% | SN12C renal 56% | UO-31 renal 52% | TK-10 renal 60.3% | CAKI-1 renal 39.8% | CCRF-CEM leukemia 27.9% | MOLT-4 leukemia 31.6%
active: A498 renal -0.366%

COc1cc2c(c(OC)c1OC)C(=O)CC(c1cccc(NC(=O)c3ccccc3Br)c1)O2 (stereo not drawn)
inactive: HCT-15 colon 88.6% | HT29 colon 97.1% | SNB-75 CNS 93.3% | SNB-19 CNS 95.5% | U251 CNS 91.5% | PC-3 prostate 77.9% | SK-MEL-5 melanoma 86.1% | UACC-62 melanoma 72.2% | LOX IMVI melanoma 93.4% | SK-MEL-28 melanoma 111% | SK-MEL-2 melanoma 75.8% | EKVX NSCLC 102% | UO-31 renal 77.3% | TK-10 renal 97.1% | ACHN renal 93% | CAKI-1 renal 109% | CCRF-CEM leukemia 73.1% | MOLT-4 leukemia 69.6%

C=C1C(=O)O[C@H]2[C@H]1CC/C(CNC(=O)c1cc3ccccc3[nH]1)=C\CC[C@@]1(C)O[C@@H]21
active: HCT-15 colon -78.9% | HT29 colon -59.7% | U251 CNS -16.8% | PC-3 prostate -48.5% | UACC-62 melanoma -74.9% | LOX IMVI melanoma -78.8% | SK-MEL-28 melanoma -57.6% | SK-MEL-2 melanoma -60.8% | SN12C renal -43.3% | UO-31 renal -73.5% | TK-10 renal -89.9% | ACHN renal -77.6% | CAKI-1 renal -60.4% | A498 renal -63.4% | CCRF-CEM leukemia -35.7% | MOLT-4 leukemia -35.5%
inactive: SNB-75 CNS 48.4% | SNB-19 CNS 22.4% | EKVX NSCLC 14%

Cc1cccc(N2CCN(C(=S)c3ccc4c(c3)OCO4)CC2)c1
active: HT29 colon 6.38% | SNB-75 CNS -21.4% | SK-MEL-5 melanoma 6.14% | SK-MEL-2 melanoma 9.2%
inactive: HCT-15 colon 12.5% | SNB-19 CNS 47.1% | U251 CNS 20.7% | PC-3 prostate 19.5% | UACC-62 melanoma 29.1% | LOX IMVI melanoma 32.8% | SK-MEL-28 melanoma 54% | EKVX NSCLC 47.1% | UO-31 renal 25.6% | TK-10 renal 36.5% | CAKI-1 renal 15.1% | A498 renal 11.7% | CCRF-CEM leukemia 16.5% | MOLT-4 leukemia 22%

COc1cc(Nc2ncccc2NC(=O)c2cn(Cc3cccc(Oc4ccccc4)c3)nn2)cc(OC)c1
inactive: HCT-15 colon 68.7% | HT29 colon 88.8% | SNB-75 CNS 79.9% | SNB-19 CNS 79.6% | U251 CNS 80.2% | PC-3 prostate 66.5% | UACC-62 melanoma 65.5% | LOX IMVI melanoma 75.1% | SK-MEL-28 melanoma 83.3% | SK-MEL-2 melanoma 95.7% | EKVX NSCLC 75% | SN12C renal 84.2% | UO-31 renal 50.7% | TK-10 renal 100% | ACHN renal 86.1% | CAKI-1 renal 83.9% | A498 renal 76.2% | CCRF-CEM leukemia 84.5% | MOLT-4 leukemia 59.6%

O=P(O)(O)OCC1OC(n2cnc3c(NCc4ccccc4)ncnc32)C(O)C1O (stereo not drawn)
active: HCT-15 colon 9.47% | LOX IMVI melanoma -8.76% | ACHN renal 8.81% | CCRF-CEM leukemia 2.68%
inactive: HT29 colon 23.3% | SNB-75 CNS 49.9% | SNB-19 CNS 40.8% | U251 CNS 47.3% | PC-3 prostate 19.2% | SK-MEL-5 melanoma 84.1% | UACC-62 melanoma 38.4% | SK-MEL-28 melanoma 127% | SK-MEL-2 melanoma 85.2% | EKVX NSCLC 24.7% | UO-31 renal 41.2% | TK-10 renal 10.9% | CAKI-1 renal 11% | MOLT-4 leukemia 21.7%

COc1cc(-c2cc(-c3ccc(Nc4ncnc5cc(Cl)ccc45)cc3)nc(N3CCN(C)CC3)n2)cc(OC)c1OC
inactive: HCT-15 colon 64.4% | HT29 colon 81.7% | SNB-75 CNS 49.5% | SNB-19 CNS 102% | U251 CNS 106% | PC-3 prostate 82.2% | SK-MEL-5 melanoma 74.5% | UACC-62 melanoma 97% | LOX IMVI melanoma 86.2% | SK-MEL-28 melanoma 86.6% | SK-MEL-2 melanoma 93.4% | EKVX NSCLC 102% | UO-31 renal 23.4% | TK-10 renal 136% | CAKI-1 renal 91% | A498 renal 102% | CCRF-CEM leukemia 52.5%

CCC(CC)(N(CC(=O)O)CC(=O)O)C(CC)(CC)N(CC(=O)O)CC(=O)O
inactive: HCT-15 colon 131% | HT29 colon 89.9% | SNB-75 CNS 108% | SNB-19 CNS 107% | U251 CNS 102% | PC-3 prostate 85.1% | UACC-62 melanoma 102% | LOX IMVI melanoma 98.6% | SK-MEL-28 melanoma 108% | SK-MEL-2 melanoma 112% | EKVX NSCLC 117% | SN12C renal 94.8% | UO-31 renal 103% | TK-10 renal 103% | ACHN renal 116% | CAKI-1 renal 98.4% | A498 renal 126% | CCRF-CEM leukemia 93%

N#Cc1c(-c2ccccc2)cc(-c2ccccc2)n(CCCC(=O)NO)c1=O
inactive: HCT-15 colon 19.1% | HT29 colon 20.9% | SNB-19 CNS 43.5% | U251 CNS 26.8% | PC-3 prostate 35.5% | SK-MEL-28 melanoma 33.4% | SK-MEL-2 melanoma 34.1% | EKVX NSCLC 27.1% | TK-10 renal 34.3% | CAKI-1 renal 10.6% | CCRF-CEM leukemia 10.9% | MOLT-4 leukemia 14.1%
active: SNB-75 CNS -23.6% | SK-MEL-5 melanoma -13.6% | UACC-62 melanoma 9.37% | LOX IMVI melanoma 8.85% | UO-31 renal -24.8% | ACHN renal 8.48%

CCCCCCCCn1ccc2cc(NC(=O)Cn3cc(CN4CCC(C)CC4)nn3)ccc21
active: HCT-15 colon -32.2% | HT29 colon -66.9% | SNB-19 CNS -34.8% | U251 CNS -57.6% | UACC-62 melanoma -77.8% | LOX IMVI melanoma -85.3% | SK-MEL-28 melanoma -86.9% | UO-31 renal -87.7% | CCRF-CEM leukemia -12%
inactive: SNB-75 CNS 79.1% | PC-3 prostate 43% | SK-MEL-2 melanoma 50.3% | EKVX NSCLC 79% | SN12C renal 33.5% | TK-10 renal 80.7% | ACHN renal 55.1% | CAKI-1 renal 11.3% | A498 renal 87.6%

CCOC(=O)/C=C/c1c(C)[nH]c(=O)[nH]c1=O
inactive: HCT-15 colon 21.3% | HT29 colon 31.4% | SNB-75 CNS 110% | SNB-19 CNS 93.4% | U251 CNS 81.2% | PC-3 prostate 80.9% | UACC-62 melanoma 87.6% | LOX IMVI melanoma 82.6% | SK-MEL-28 melanoma 117% | SK-MEL-2 melanoma 30.1% | EKVX NSCLC 77.6% | SN12C renal 95.4% | UO-31 renal 102% | TK-10 renal 95.5% | CAKI-1 renal 63.8% | A498 renal 111% | CCRF-CEM leukemia 89.3% | MOLT-4 leukemia 61.3%

COc1ccc2nc3ccccc3c(NCc3ccccc3)c2c1
inactive: HCT-15 colon 13.1% | SNB-75 CNS 45.5% | SNB-19 CNS 24.2% | U251 CNS 22.9% | PC-3 prostate 28.6% | UACC-62 melanoma 45.9% | SK-MEL-28 melanoma 49.7% | SK-MEL-2 melanoma 47.9% | EKVX NSCLC 26.9% | SN12C renal 22.4% | UO-31 renal 13.8% | TK-10 renal 38.7% | ACHN renal 12.8% | CAKI-1 renal 25.8% | CCRF-CEM leukemia 33.4%
active: HT29 colon 8.49% | LOX IMVI melanoma -31.1% | A498 renal -14.3% | MOLT-4 leukemia 8.01%

Cc1cc(N2CCN(C)CC2)nc(NCc2cc(Nc3ccnc4cc(Cl)ccc34)ccc2F)n1
inactive: SNB-75 CNS 21.2% | SNB-19 CNS 34.3% | PC-3 prostate 28.6% | EKVX NSCLC 27.4% | CAKI-1 renal 12.9% | MOLT-4 leukemia 10.2%
active: HCT-15 colon -17.6% | HT29 colon -56.1% | U251 CNS -51.3% | UACC-62 melanoma -59.1% | LOX IMVI melanoma -70.1% | SK-MEL-28 melanoma -75.4% | SK-MEL-2 melanoma -67.8% | SN12C renal -20.8% | UO-31 renal -27.1% | TK-10 renal -29.5% | ACHN renal -10.6% | A498 renal -40.7% | CCRF-CEM leukemia -4.6%

COc1ccc(-c2ccc(-c3ccc(C(=N)N)cn3)s2)cc1
inactive: HCT-15 colon 19.9% | HT29 colon 16.1% | SNB-75 CNS 105% | SNB-19 CNS 88.6% | U251 CNS 15.3% | PC-3 prostate 65.5% | UACC-62 melanoma 101% | LOX IMVI melanoma 55% | SK-MEL-28 melanoma 109% | SK-MEL-2 melanoma 104% | EKVX NSCLC 95.6% | SN12C renal 86.7% | UO-31 renal 81.2% | TK-10 renal 109% | ACHN renal 92% | CAKI-1 renal 87.9% | A498 renal 98.8% | MOLT-4 leukemia 49.1%
active: CCRF-CEM leukemia 4.28%

Cc1cc(F)ccc1S(=O)(=O)Nc1cc(-c2c(O)ccc3ccccc23)c(O)c2ccccc12
inactive: HCT-15 colon 10.7% | HT29 colon 52.8% | SNB-75 CNS 46.2% | SNB-19 CNS 37.4% | U251 CNS 18.6% | PC-3 prostate 15.5% | LOX IMVI melanoma 16% | SK-MEL-28 melanoma 29.4% | EKVX NSCLC 19% | SN12C renal 46.6% | UO-31 renal 20.3% | TK-10 renal 72.7% | CAKI-1 renal 51.5% | A498 renal 57.7% | CCRF-CEM leukemia 21.9% | MOLT-4 leukemia 17.6%
active: UACC-62 melanoma 2.8% | SK-MEL-2 melanoma 5.32% | ACHN renal -7.97%

Cc1ccc2[nH]c(-c3ccc(S(C)(=O)=O)cc3)c(/C=N/N=C(N)N)c2c1
inactive: HCT-15 colon 35.3% | HT29 colon 16.7% | SNB-75 CNS 65.4% | SNB-19 CNS 57.1% | U251 CNS 33.4% | PC-3 prostate 39.9% | UACC-62 melanoma 41.5% | LOX IMVI melanoma 47.3% | SK-MEL-28 melanoma 71.2% | SK-MEL-2 melanoma 43.2% | EKVX NSCLC 90.2% | SN12C renal 56.9% | UO-31 renal 60% | TK-10 renal 90.9% | ACHN renal 63% | CAKI-1 renal 52.3% | A498 renal 38.2% | CCRF-CEM leukemia 37.2% | MOLT-4 leukemia 41.6%

CC(C)=CC(=O)N[C@@H]1CC2CCC3C(CC[C@@]4(C)C3CC[C@@H]4C(C)N(C)C)[C@@]2(C)C[C@@H]1O (stereo partly drawn)
active: HCT-15 colon 2.93% | HT29 colon -4.96% | LOX IMVI melanoma 1.62% | SK-MEL-28 melanoma -28% | MOLT-4 leukemia -7.31%
inactive: SNB-75 CNS 56.1% | SNB-19 CNS 86.3% | U251 CNS 56.7% | PC-3 prostate 44.6% | UACC-62 melanoma 44.6% | SK-MEL-2 melanoma 124% | EKVX NSCLC 32.9% | SN12C renal 71.3% | UO-31 renal 10.1% | TK-10 renal 84.5% | ACHN renal 69.6% | CAKI-1 renal 76.6% | A498 renal 67.2% | CCRF-CEM leukemia 30%

— PubChem BioAssay (NCI)
